Assay results published in the supplement of paper PMC10498489.
Hit rate of the full screen: of about 2,300 compounds, about 330 (14%) showed activity.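 The calls were made as follows: active = median modified Z-score above 1.96; inactive = 1.96 or below.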 A selection follows.

test system: HepG2 Srxn1-GFP reporter cells (+30 nM CDDO-Me); assay: Srxn1-GFP intensity median modified Z-score relative to plate median; higher = stronger NRF2 / oxidative stress reporter activation, active = hit call of the paper; conditions: 10 µM; exposure time: 24h
Outline: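 HepG2 Srxn1-GFP BAC reporter cells (20,000 per well, 96-well plates) were co-exposed to an NRF2 activator at 30 nM and compound at 10 μM (≤0.1% DMSO) for 24 h in three replicate plates. After formaldehyde fixation and Hoechst staining, confocal images were analysed per cell for cytoplasmic GFP, excluding images with under 100 cells. The value is the median over replicates of the per-plate modified Z-score of GFP intensity. Scaling used 1.4826 × median absolute deviation.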

Srxn1-GFP intensity median modified Z-score, inactive:
O=C(OOC(=O)c1ccccc1)c1ccccc1 [euspeclibcmpd511] -0.314
CON=C1C[C@]2(C[C@@H]3C[C@@H](C/C=C(\C)C[C@@H](C)/C=C/C=C4\CO[C@@H]5[C@H](O)C(C)=CC(C(=O)O3)[C@]45O)O2)O[C@H](/C(C)=C/C(C)C)C1C (stereo partly specified) [euspeclibcmpd768] -0.575
CCC(C)[C@H]1O[C@]2(CC[C@@H]1C)C[C@@H]1C[C@@H](C/C=C(\C)[C@@H](OC3C[C@H](OC)C(O[C@H]4C[C@H](OC)[C@@H](O)[C@H](C)O4)[C@H](C)O3)[C@@H](C)/C=C/C=C3\CO[C@@H]4[C@H](O)C(C)=CC(C(=O)O1)[C@]34O)O2 (stereo partly specified) [euspeclibcmpd982] 0.921
CCN(CC)CCNC(=O)c1cc(S(C)(=O)=O)ccc1OC [euspeclibcmpd525] -0.717
N=c1[nH]c(=O)c2ncn(COC(CO)CO)c2[nH]1 [euspeclibcmpd487] 0.251
CC1(C)SC2C(NC(=O)C(C(=O)O)c3ccsc3)C(=O)N2C1C(=O)O (stereo unspecified) [euspeclibcmpd2129] -0.127
CC(=O)OCC(=O)[C@@]12OC(C)(C)O[C@@H]1CC1C3CC(F)=C4CC(=O)C=C[C@]4(C)[C@@]3(F)[C@@H](O)C[C@@]12C (stereo partly specified) [euspeclibcmpd130] -0.571
CC(C)=CCc1c2c(c3occ(-c4ccc(O)cc4)c(=O)c3c1O)C=CC(C)(C)O2 [euspeclibcmpd1709] 1.14
O[C@@H]1[C@H](O)CO[C@H]1O [euspeclibcmpd1668] -0.319
COCCn1nc(C(=O)NC(C)c2cccc(Cl)c2)ccc1=O (stereo unspecified) 1.38
CCOC(=O)C1=CC(OC(CC)CC)[C@H](NC(C)=O)[C@@H](N)C1 (stereo partly specified) [euspeclibcmpd2394] -0.535
Cc1cc2c(s1)N=c1ccccc1=NC2N1CCN(C)CC1 (stereo unspecified) [euspeclibcmpd2354] 0.441
CC(=O)OCC(=O)[C@@]1(O)CCC2C3CC=C4CC(=O)C=C[C@]4(C)[C@@]3(Cl)[C@@H](Cl)C[C@@]21C (stereo partly specified) [euspeclibcmpd1222] -0.43
CC1(C)SC2C(NC(=O)C(C(=O)O)c3ccccc3)C(=O)N2C1C(=O)O (stereo not drawn) [euspeclibcmpd2333] 0.114
C[C@@H]1O[C@@H](OC[C@H]2OC(Oc3c(-c4ccc(O)c(O)c4)oc4cc(O)cc(O)c4c3=O)[C@H](O)[C@@H](O)[C@@H]2O)[C@H](O)[C@H](O)[C@H]1O (stereo partly specified) [euspeclibcmpd2149] -0.139
C=CC1=C(C(=O)O)N2C(=O)C(NC(=O)C(=NO)c3csc(=N)[nH]3)C2SC1 (stereo unspecified) [euspeclibcmpd718] -0.455
CC1CC[C@@]23CC[C@]4(C)[C@@](CCC5[C@@]6(C)CCC(=O)C(C)(C)C6CC[C@]54C)(OC2=O)C3C1C (stereo partly specified) [euspeclibcmpd1366] -0.221
COc1ccc(-c2oc3cc(OC)c(OC)c(OC)c3c(=O)c2OC)cc1 [euspeclibcmpd1578] 0.25
CCCc1nn(C)c2c(=O)nc(-c3cc(S(=O)(=O)N4CCN(C)CC4)ccc3OCC)[nH]c12 [euspeclibcmpd1008] -0.649
COc1ccc2c(c1)OCC(Cc1ccc(OC)c(OC(C)=O)c1)C2=O (stereo unspecified) [euspeclibcmpd1962] 1.39
CCCCCCCCCCCCCCCC(=O)OC[C@H](NC(=O)C(Cl)Cl)[C@H](O)c1ccc([N+](=O)[O-])cc1 [euspeclibcmpd52] 0.231
NC(=O)CCC(NC(=O)C(N)CO)C(=O)O (stereo not drawn) [euspeclibcmpd2427] -0.15
Cc1cccc(N=c2cc[nH]cc2S(=O)(=O)NC(=O)NC(C)C)c1 [euspeclibcmpd2184] 0
CC1(C)O[C@@H]2CC3C4CC(F)=C5CC(=O)C=C[C@]5(C)[C@@]4(F)[C@@H](O)C[C@]3(C)[C@]2(C(=O)CO)O1 (stereo partly specified) [euspeclibcmpd129] 0.0501
CC(C)CCCC(C)[C@H]1CCC2C3CC=C4C[C@@H](O)CC[C@]4(C)C3CC[C@@]21C (stereo partly specified) [euspeclibcmpd354] 0.396
CC(C)C1CC[C@@H](C)CC1=O (stereo partly specified) [euspeclibcmpd1630] -0.168
CC1(C)O[C@@H]2CC3C4CC=C5CC(=O)C=C[C@]5(C)C4[C@@H](O)C[C@]3(C)[C@]2(C(=O)CO)O1 (stereo partly specified) [euspeclibcmpd859] -0.247
Cc1ccccc1-n1cnnc1SCC(=O)c1ccc2c(c1)OCCO2 1.22
CC(C)(C)OC(=O)N1[C@H](CNCC(=O)NCC2CC2)COC1(C)C 0.298
COc1ccc([C@@H]2CC(=O)c3c(O)cc(O)cc3O2)cc1O [euspeclibcmpd1483] 0.0163
C#C[C@]1(O)CCC2C3CCC4=Cc5oncc5C[C@]4(C)C3CC[C@@]21C (stereo partly specified) [euspeclibcmpd81] -0.371
O=C(O)c1cc(O)c2c(O)c3c(OC4OC(CO)C(O)C(O)C4O)cccc3c(-c3c4cc(C(=O)O)cc(O)c4c(O)c4c(OC5OC(CO)C(O)C(O)C5O)cccc34)c2c1 (stereo unspecified) [euspeclibcmpd1934] -0.281
NC[C@H]1O[C@H](OC2[C@@H](N)C[C@@H](N)[C@H](O[C@H]3O[C@H](CO)[C@@H](O)[C@H](N)[C@H]3O)[C@H]2O)[C@H](O)[C@@H](O)[C@@H]1O (stereo partly specified) [euspeclibcmpd168] -0.199
Cc1ccc(C(=O)Oc2cccc3cccnc23)cc1 0.989
Nc1ccc(S(=O)(=O)N=c2cccc[nH]2)cc1 [euspeclibcmpd279] -0.029
COC(=O)c1cc(OC)c(=O)c2c(OC)c(OC)ccc2c1 [euspeclibcmpd2293] -0.421
OCc1cc(O)c2c(O)c3c(O[C@@H]4O[C@H](CO)[C@@H](O)[C@H](O)[C@H]4O)cccc3c(O[C@@H]3O[C@H](CO)[C@@H](O)[C@H](O)[C@H]3O)c2c1 [euspeclibcmpd932] 0.277
CC1(C)C2CC[C@]3(C)C(C(=O)C=C4C5C[C@@](C)(C(=O)O)CC[C@]5(C)CC[C@]43C)[C@@]2(C)CC[C@@H]1O (stereo partly specified) [euspeclibcmpd1147] -1.35
CCOC(=O)c1c(C)cc(O)c(C=O)c1O [euspeclibcmpd1571] -0.398
CCCC(C(=O)OCCN(CC)CC)(c1ccccc1)c1ccccc1 [euspeclibcmpd434] -0.794
COc1cccc2c(O)c3c(O)c4c(c(O)c3c(O)c12)=C(O[C@H]1C[C@H](N)[C@H](O)[C@H](C)O1)C[C@](O)(C(C)=O)C=4 [euspeclibcmpd83] 0.648
COC(=O)C1=C2C(=O)CC(C)C2C(O[C@@H]2O[C@H](CO)[C@@H](O)[C@H](O)[C@H]2O)OC1 (stereo partly specified) [euspeclibcmpd2225] -0.236
CC(=O)OCC(COC(C)=O)OC(C)=O [euspeclibcmpd301] 0.397
Cc1cc(=O)oc2cc(O)c(O)cc12 [euspeclibcmpd1370] -0.517
CN(C)c1ccc(O)c2c1C[C@H]1C[C@H]3C(N(C)C)C(=O)C(C(N)=O)C(=O)[C@@]3(O)C(=O)C1C2=O (stereo partly specified) [euspeclibcmpd201] -0.262
C[C@]12CCC(=O)CC1=CC=C1C2CC[C@@]2(C)C1CC[C@@]21CCC(=O)O1 (stereo partly drawn) [euspeclibcmpd726] 0.642
CC(=O)OC1C[C@@]2(C)C(C[C@@H](O)C3[C@]2(C)CC[C@H]2[C@H](C)[C@H](O)CC[C@]32C)C1=C(CCC=C(C)C)C(=O)O (stereo partly specified) [euspeclibcmpd136] -0.739
COc1c(O)cc(O)cc1O [euspeclibcmpd1393] -0.431
CC(=O)OCC(=O)[C@@]12OC3(CCCC3)O[C@@H]1CC1C3CC=C4CC(=O)C=C[C@]4(C)[C@@]3(F)[C@@H](O)C[C@@]12C (stereo partly specified) [euspeclibcmpd606] -0.413
CCNC1CN(CCCOC)S(=O)(=O)c2sc(S(N)(=O)=O)cc21 (stereo unspecified) [euspeclibcmpd1945] -0.371
C=C1C[C@]23C[C@@]1(O)CC[C@H]2[C@@]12C=C[C@H](O)[C@@](C)(C(=O)O1)[C@H]2C3C(=O)O (stereo partly drawn) [euspeclibcmpd1408] 0.616
OCCN=CCNc1ccc(NCCNCCO)c2c(O)c3c(O)ccc(O)c3c(O)c12 [euspeclibcmpd568] -1.55
CO[C@H]1C[C@H](O[C@@H]2C(C)C(=O)O[C@H](C)[C@H](C)[C@H](OC(C)=O)C(C)C(=O)[C@@]3(CO3)C[C@H](C)[C@H](OC3O[C@H](C)C[C@H](N(C)C)[C@H]3OC(C)=O)[C@H]2C)O[C@@H](C)[C@@H]1OC(C)=O (stereo partly specified) [euspeclibcmpd623] -0.159
O=c1[nH]c(=O)n(C2C[C@@H](O)[C@@H](CO)O2)cc1F (stereo partly specified) [euspeclibcmpd516] 1.56
O=C(NCCC(=O)N1CCN(Cc2ccc3c(c2)OCO3)CC1)c1ccc(Cl)cc1 1.31
CCc1cccc2c(C(=O)COC(=O)c3c4c(nc5ccccc35)CCC(C(C)(C)C)C4)c[nH]c12 (stereo unspecified) 1.73

Srxn1-GFP intensity median modified Z-score, active:
Cc1ccc(-n2c(C)cc(C(=O)Cn3ncc(Cl)c(Cl)c3=O)c2C)cc1 29
O=C(CC(=O)c1ccccc1)c1ccccc1 [euspeclibcmpd1779] 2.2
O=C(Oc1cccc2cccnc12)c1ccccc1 [euspeclibcmpd773] 12.8
COc1cc(O)c2c(=O)cc(C)oc2c1CC=C(C)C [euspeclibcmpd1598] 2.54
C1N2CN3CN1CN(C2)C3 [euspeclibcmpd187] 9.99
Oc1ccc(C=Cc2cc(O)cc(O)c2)cc1 [euspeclibcmpd1411] 12.1
O=C1/C(=C/c2cccs2)CCC/C1=C\c1cccs1 [euspeclibcmpd465] 36.6
NCCOB(c1ccccc1)c1ccccc1 [euspeclibcmpd2465] 7.48
C#CCCCCCCCCCCCC(O)CC(O)CO (stereo unspecified) [euspeclibcmpd1458] 4.24
O=C1C=CC(=C(c2ccc(O)cc2)c2ccc(O)cc2)C=C1 [euspeclibcmpd1770] 19.5
Cc1cc(O)c2c(c1)C(=O)c1cccc(O)c1C2=O [euspeclibcmpd1712] 4.5
CC[C@]1(O)CC2CN(CCc3c([nH]c4ccccc34)[C@@](C(=O)OC)(c3cc4c(cc3OC)N(C=O)[C@H]3[C@@](O)(C(=O)OC)[C@H](OC(C)=O)[C@]5(CC)C=CCN6CC[C@]43[C@@H]65)C2)C1 (stereo partly specified) [euspeclibcmpd836] 27.5
COc1cc(OC)c2c(OC)c(-c3ccc4c(c3)OCO4)c(=O)oc2c1 [euspeclibcmpd2227] 2.22
CSc1ccc2c(c1)C(N1CCN(C)CC1)Cc1ccccc1S2 (stereo unspecified) [euspeclibcmpd1144] 28.4
CCCc1nc2c(C)cc(-c3nc4ccccc4n3C)cc2n1Cc1ccc(-c2ccccc2C(=O)O)cc1 [euspeclibcmpd729] 3.15
